Data from PubChem BioAssay (Tox21).
Values joined by “and” are separate entries in the source; they are usually repeats but may differ in a detail not shown here. Equal values may be shown once. Records with an inconclusive call do not appear. Unmarked numbers belong to inactive results. Active and inactive are the calls of the source. Calls come from the whole dose curve; as a rule, active = well fitted curve in the direction sought with a large enough effect in the repeat runs; inconclusive = weak or mixed curves; inactive = no such curve, though single readings can be large; an effect the other way counts as inactive or inconclusive.

test: qHTS assay to identify small molecule antagonists of the TGF-beta/Smad signaling pathway - cell viability counter screen (AID 1346824); conditions: SBE-bla HEK293T viability, CellTiter-Glo luminescence; series mostly up to 76.8 µM; viability change, negative = cytotoxic: at the top concentration; note: nearly all actives have a fitted effect of over 50% in size
Procedure, shortened: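 SBE-bla HEK 293T cells were plated overnight at 37 C, then given compounds in DMSO plus TGF-beta1 (added as 0.25 ng/mL solution) for 5 hr. After the bla read, CellTiter-Glo was added to the same wells and luminescence read after 30 min at room temperature.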
% is set by controls: 0 for no effect and ±100 for the full control effect; potency is the fitted concentration of half-maximal effect.

Row | SMILES | Potency | viability change, negative = cytotoxic
1 | Cc1ccc(-c2cc(C(F)(F)F)nn2-c2ccc(S(N)(=O)=O)cc2)cc1 | inactive | 
2 | CC(=O)CC(=O)Nc1ccc2[nH]c(=O)[nH]c2c1 |  | 9.49%
3 | c1ccc2cc3c(ccc4ccccc43)cc2c1 | inactive | 
4 | O=C(O)c1cccc(C(=O)O)c1 | inactive | 
5 | CCN1CCCC1CNC(=O)c1cc(S(=O)(=O)CC)c(N)cc1OC (centres undefined) |  | -6.83% [at 35.3 µM]
6 | CCC[C@H](N[C@@H](C)C(=O)N1[C@H](C(=O)O)C[C@@H]2CCCC[C@@H]21)C(=O)OCC | inactive | 
7 | CCCCCCCCCCCCc1ccccc1O | 54.2 µM (active) and 54.9 µM (active) | 
8 | CC(C)(C)NCC(O)c1cc(O)cc(O)c1 (centres undefined) |  | 2.79% [at 35.3 µM]

test: qHTS assay to identify small molecule agonists of the TGF-beta/Smad signaling pathway - cell viability counter screen (AID 1346829); conditions: SBE-bla HEK293T viability, CellTiter-Glo luminescence, 5 h; series mostly up to 76.8 µM; activity change, negative = cytotoxicity: at the top concentration; note: nearly all actives have a fitted effect of over 45% in size; for activity change, negative = cytotoxicity: top concentration of the series differs between compounds
Procedure, shortened: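 Luminescence from CellTiter-Glo, read after a 30 min room-temperature incubation, gives cell viability of SBE-bla HEK 293T cells treated 5 hr with compounds at 37 C.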

Row | SMILES | activity change, negative = cytotoxicity | Potency
9 | CC1COc2c(N3CCN(C)CC3)c(F)cc3c(=O)c(C(=O)O)cn1c23 (centres undefined) | 0.532% [at 35.3 µM] | 
10 | CCc1ccc(C(c2ccc(CC)cc2)C(Cl)Cl)cc1 |  | inactive
11 | O=C(O)CP(=O)(O)O | 6.35% [at 35.3 µM] | 
12 | c1ccc2c(c1)-c1cccc3c1c-2cc1ccccc13 |  | inactive
13 | NC(N)=Nc1nc(CSCC/C(N)=N/S(N)(=O)=O)cs1 |  | inactive
14 | NCCO | 0.523% | 
15 | CCCCCCCCCCCCCC[P+](CCCC)(CCCC)CCCC |  | 54.9 µM (active)
16 | O=C(O)c1cn(-c2ccc(F)cc2)c2cc(N3CCNCC3)c(F)cc2c1=O |  | inactive
17 | CCCCC/C=C/CC1CC(=O)OC1=O (centres undefined) | -1.22% | 
18 | CCCC(=O)c1ccccc1 | 8.47% | 
19 | Cc1cc(C2(c3cc(C)c(O)cc3C)OS(=O)(=O)c3ccccc32)c(C)cc1O |  | inactive
20 | O=C(OCc1ccccc1)c1ccc(O)cc1 |  | inactive
21 | CCC(C)(Oc1ccc(C2(c3ccc(OC(C)(CC)C(=O)O)cc3)CCCCC2)cc1)C(=O)O (centres undefined) | -2.74% [at 35.3 µM] | 
22 | CCc1cc(C(C)(C)C)c(O)c(C(C)(C)C)c1 |  | inactive
23 | CC(=O)CC(C)=O | -1.2% | 
24 | NNCCc1ccccc1 |  | inactive

Row | SMILES | activity change, negative = cytotoxicity | Potency
25 | Nc1nc2ccccc2[nH]1 |  | inactive
26 | O=C(Oc1ccccc1)c1ccccc1O |  | inactive
27 | NC(N)=NC(=O)Cc1c(Cl)cccc1Cl | 2.54% [at 35.3 µM] | 
28 | CC1=CC(=O)c2ccccc2C1=O |  | 54.9 µM (active)
29 | COc1cc(C(=S)N2CCOCC2)ccc1O | 1.91% [at 35.3 µM] | 
30 | CCCNC(C)C(=O)Nc1ccccc1C (centres undefined) | -1.83% [at 35.3 µM] | 
31 | CC(=O)O[C@]1(C(C)=O)CC[C@H]2[C@@H]3C[C@H](C)C4=CC(=O)CC[C@]4(C)[C@H]3CC[C@@]21C |  | inactive
32 | NC(Cc1ccc(Cl)cc1)C(=O)O (centres undefined) | -10.5% [at 0.29 µM] | 
33 | Cc1ccc(-c2cc(C(F)(F)F)nn2-c2ccc(S(N)(=O)=O)cc2)cc1 |  | inactive
34 | CC(=O)CC(=O)Nc1ccc2[nH]c(=O)[nH]c2c1 | 1.09% | 
35 | O=C(O)c1cccc(C(=O)O)c1 |  | inactive
36 | CCN1CCCC1CNC(=O)c1cc(S(=O)(=O)CC)c(N)cc1OC (centres undefined) | -13.3% [at 35.3 µM] | 
37 | CCC[C@H](N[C@@H](C)C(=O)N1[C@H](C(=O)O)C[C@@H]2CCCC[C@@H]21)C(=O)OCC |  | inactive
38 | CCCCCCCCCCCCc1ccccc1O |  | 49 µM (active)
39 | CC(C)(C)NCC(O)c1cc(O)cc(O)c1 (centres undefined) | 10.7% [at 35.3 µM] | 
